Values joined by “and” are separate entries in the source; they are usually repeats but may differ in a detail not shown here. Equal entries are not always repeated. Some compounds were tested as several samples or in several runs, with calls that do not always agree. Active and inactive are the calls of the source. How the source made its calls: active means hit-call score of the fitted dose curve at least 0.9, where 1 is the maximum; inactive means score below 0.9.
What was measured:
[1] = target: Paired box protein Pax-6 (Homo sapiens) (UniProt P26367); test: ATG_Pax6_CIS: Attagene CIS-FACTORIAL HepG2 Assay for human Paired Box 6 (PAX6) (AID 2282956); settings: HepG2 CIS-FACTORIAL PAX6 reporter transcription, RNA readout; actives raise or lower the signal
Procedure, shortened: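 Transient MRTU transfection of HepG2 → compound exposure 24 h → TriZol RNA, oligo(dT) RT → PCR, 6-FAM primer extension, HpaI cut → capillary electrophoresis; activity fitted both directions against DMSO.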

[2] = ATG_PXRE_CIS: Attagene CIS-FACTORIAL HepG2 Assay for human Pregnane X Receptor Element (PXRE) (AID 2282957); settings: HepG2 Attagene CIS-FACTORIAL PXRE reporter, mRNA; actives raise or lower the signal
Procedure, shortened: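 Transfect HepG2 with MRTUs (cis promoter elements); dose chemical, incubate 24 h; isolate RNA, RT with oligo(dT), PCR, 6-FAM label, HpaI cut, CE. Gain/loss fit vs DMSO.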

[3] = ATG_PPRE_CIS: Attagene CIS-FACTORIAL HepG2 Assay for human Peroxisome Proliferator-activated Response Element (PPRE) (AID 2282958); settings: HepG2 PPRE cis-element reporter, Attagene transcription factor profiling; actives raise or lower the signal
Procedure, shortened: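 HepG2 cells transiently transfected with multiplexed cis-element reporter units measure endogenous transcription factor activity. After 24 h compound exposure, reporter mRNA is quantified by RT-PCR, 6-FAM labeling, HpaI digestion and capillary electrophoresis; bidirectional fits are made against DMSO baseline.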

[4] = ATG_RORE_CIS: Attagene CIS-FACTORIAL HepG2 Assay for human RAR-related Orphan Receptor Element (RORE) (AID 2282959); settings: HepG2 Attagene cis-factorial RORE reporter, mRNA; actives raise or lower the signal
Procedure, shortened: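 HepG2 cells transiently transfected with multiple cis-element reporter transcription units, exposed to chemical for 24 h. Reporter mRNA quantified by RT-PCR, 6-FAM primer-extension labeling, HpaI digestion and capillary electrophoresis; bidirectional fit versus DMSO baseline.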

[5] = ATG_Sox_CIS: Attagene CIS-FACTORIAL HepG2 Assay for human SRY-box transcription factor (SOX) (AID 2282960); settings: HepG2 Attagene cis-factorial SOX reporter, mRNA; actives raise or lower the signal
Procedure, shortened: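 HepG2 cells transiently transfected with cis-element-driven multiple reporter transcription units, dosed 24 h; reporter mRNA measured by RT-PCR, FAM labelling, HpaI digestion and capillary electrophoresis. Bidirectional fit versus DMSO baseline.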

[6] = target: Transcription factor Sp1 (Homo sapiens) (UniProt P08047); test: ATG_Sp1_CIS: Attagene CIS-FACTORIAL HepG2 Assay for human Specificity Protein 1 (Sp1) (AID 2282961); settings: HepG2 Sp1 cis-reporter transcription, actives raise or lower the signal
Procedure, shortened: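 HepG2 cells transiently transfected with multiple reporter transcription units driven by cis-regulatory elements; Sp1-responsive reporter mRNA measured 24 h after dosing by RT-PCR and capillary electrophoresis fluorescence, fitted bidirectionally against DMSO baseline.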

[7] = ATG_SREBP_CIS: Attagene CIS-FACTORIAL HepG2 Assay for human Sterol Regulatory Element Binding (SREBP) (AID 2282962); settings: HepG2 Attagene cis-factorial SREBP reporter, mRNA; actives raise or lower the signal
Procedure, shortened: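 Transfected HepG2 (cis-regulated reporter library, endogenous TFs) → compound 24 h → total RNA → oligo(dT) RT → reporter-specific PCR → FAM primer extension, HpaI cut → CE fluorescence. Fit bidirectional vs DMSO.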

[8] = target: Signal transducer and activator of transcription 3 (Homo sapiens) (UniProt P40763); test: ATG_STAT3_CIS: Attagene CIS-FACTORIAL HepG2 Assay for human Signal Transducer and Activator of Transcription 3 (STAT3) (AID 2282963); settings: HepG2, Attagene cis-factorial STAT3 reporter transcription; actives raise or lower the signal
Procedure, shortened: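 HepG2 cells transiently transfected with cis-element-driven multiple reporter transcription units; after 24 h chemical exposure, reporter mRNA measured by RT-PCR, 6-FAM primer-extension labelling, HpaI digestion and capillary electrophoresis. Bidirectional fitting versus DMSO baseline.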

[9] = ATG_TA_CIS: Attagene CIS-FACTORIAL HepG2 Assay for human TA Basal Promoter (AID 2282964); settings: HepG2 Attagene CIS-factorial TA basal promoter reporter; actives raise or lower the signal
Procedure, shortened: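 HepG2 cells transiently transfected with multiple reporter units under cis promoter elements, reporting endogenous transcription factor activity; this endpoint tracks the TA basal promoter as background control. Reporter mRNA after 24 h dosing measured by RT-PCR/capillary electrophoresis; bidirectional fits versus DMSO.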

[10] = ATG_TCF_b_cat_CIS: Attagene CIS-FACTORIAL HepG2 Assay for human T-Cell-Factor with beta-catenin (TCF/b-cat) (AID 2282965); settings: HepG2 TCF/beta-catenin cis-reporter transcription, actives raise or lower the signal
Procedure, shortened: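 Using capillary electrophoresis as the read-out, labelled reporter cDNA fragments from transiently transfected HepG2 were sized and quantified. Exposure lasted 24 hours; activity in either direction was referenced to DMSO.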

Signal transducer and activator of transcription 3 (Homo sapiens), sequence (P40763 whole entry, looked up): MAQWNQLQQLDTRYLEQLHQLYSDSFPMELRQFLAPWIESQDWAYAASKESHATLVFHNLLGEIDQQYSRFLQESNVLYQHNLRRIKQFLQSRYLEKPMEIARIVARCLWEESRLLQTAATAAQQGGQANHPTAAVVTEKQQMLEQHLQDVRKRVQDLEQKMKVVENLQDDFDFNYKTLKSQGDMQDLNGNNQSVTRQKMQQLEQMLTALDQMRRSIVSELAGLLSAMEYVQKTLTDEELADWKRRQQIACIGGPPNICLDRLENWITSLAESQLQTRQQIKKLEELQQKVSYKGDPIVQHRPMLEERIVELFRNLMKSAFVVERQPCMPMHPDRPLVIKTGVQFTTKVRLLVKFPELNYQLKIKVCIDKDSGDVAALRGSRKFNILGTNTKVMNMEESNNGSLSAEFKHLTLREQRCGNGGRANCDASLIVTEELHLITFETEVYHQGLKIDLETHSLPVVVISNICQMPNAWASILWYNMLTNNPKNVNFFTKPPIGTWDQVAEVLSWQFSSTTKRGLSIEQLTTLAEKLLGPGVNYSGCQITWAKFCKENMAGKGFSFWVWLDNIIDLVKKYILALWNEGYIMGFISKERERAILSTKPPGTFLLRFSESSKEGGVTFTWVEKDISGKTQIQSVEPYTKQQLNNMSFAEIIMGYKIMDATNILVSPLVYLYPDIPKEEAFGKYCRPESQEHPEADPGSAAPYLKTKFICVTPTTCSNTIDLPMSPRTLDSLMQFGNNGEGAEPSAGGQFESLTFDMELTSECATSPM
Paired box protein Pax-6 (Homo sapiens), sequence (P26367 whole entry, looked up): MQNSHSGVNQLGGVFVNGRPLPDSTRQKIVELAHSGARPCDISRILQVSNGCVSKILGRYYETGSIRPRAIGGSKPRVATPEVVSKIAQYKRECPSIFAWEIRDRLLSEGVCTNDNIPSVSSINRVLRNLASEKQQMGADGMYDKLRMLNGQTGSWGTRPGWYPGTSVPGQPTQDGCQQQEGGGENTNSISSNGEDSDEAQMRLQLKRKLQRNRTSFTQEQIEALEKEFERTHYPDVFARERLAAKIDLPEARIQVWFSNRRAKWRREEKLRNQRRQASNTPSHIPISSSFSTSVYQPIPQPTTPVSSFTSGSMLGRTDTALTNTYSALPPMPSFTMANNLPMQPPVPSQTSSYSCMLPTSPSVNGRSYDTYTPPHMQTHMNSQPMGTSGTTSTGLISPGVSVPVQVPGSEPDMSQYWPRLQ
Transcription factor Sp1 (Homo sapiens), sequence (P08047 whole entry, looked up): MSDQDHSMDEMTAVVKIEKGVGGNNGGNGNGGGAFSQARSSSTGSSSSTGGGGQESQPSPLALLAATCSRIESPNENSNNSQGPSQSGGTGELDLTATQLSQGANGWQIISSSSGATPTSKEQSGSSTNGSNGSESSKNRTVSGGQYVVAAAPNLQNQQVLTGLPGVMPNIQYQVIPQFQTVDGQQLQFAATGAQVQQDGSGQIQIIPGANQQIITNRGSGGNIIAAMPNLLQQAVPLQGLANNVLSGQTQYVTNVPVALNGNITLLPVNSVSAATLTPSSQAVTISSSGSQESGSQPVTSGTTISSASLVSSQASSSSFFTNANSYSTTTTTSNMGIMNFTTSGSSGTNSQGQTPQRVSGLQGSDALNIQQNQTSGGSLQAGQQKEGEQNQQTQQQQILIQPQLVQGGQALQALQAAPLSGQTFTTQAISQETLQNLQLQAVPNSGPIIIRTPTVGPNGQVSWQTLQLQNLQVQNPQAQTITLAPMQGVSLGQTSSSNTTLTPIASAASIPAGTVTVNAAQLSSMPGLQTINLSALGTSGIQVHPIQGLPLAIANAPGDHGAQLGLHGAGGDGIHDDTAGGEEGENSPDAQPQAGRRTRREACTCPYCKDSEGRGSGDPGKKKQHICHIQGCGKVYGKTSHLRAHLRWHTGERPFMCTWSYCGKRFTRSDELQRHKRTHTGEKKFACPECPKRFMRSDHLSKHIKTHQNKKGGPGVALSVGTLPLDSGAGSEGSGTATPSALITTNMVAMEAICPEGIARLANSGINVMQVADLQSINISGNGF

With `CCCCOC(=O)CCCCC(=O)OCCCC` the outcome [1] was “inactive”, the outcome [2] was “inactive” and the outcome [3] was “inactive”. The outcome [4] was “inactive”, the outcome [5] was “inactive” and the outcome [6] was “inactive”. The outcome [7] was “inactive”, the outcome [8] was “inactive” and the outcome [9] was “inactive”. For the same compound, the outcome [10] was “inactive”.
For `O=[Si]=O`, the outcome [1] was “inactive”, the outcome [2] was “inactive” and the outcome [3] was “inactive”. For the same compound, the outcome [4] was “inactive”, the outcome [5] was “inactive” and the outcome [6] was “inactive”. The outcome [7] was “inactive”, the outcome [8] was “inactive” and the outcome [9] was “inactive”. For the same compound, the outcome [10] was “inactive”.
For `CCOCCOCCO`, the outcome [1] was “inactive”, the outcome [2] was “inactive” and the outcome [3] was “inactive”. The outcome [4] was “inactive”, the outcome [5] was “inactive” and the outcome [6] was “inactive”. For the same compound, the outcome [7] was “inactive”, the outcome [8] was “inactive” and the outcome [9] was “inactive”. The outcome [10] was “inactive”.
For `Cn1cnc2c1c(=O)[nH]c(=O)n2C`, the outcome [1] was “inactive”, the outcome [2] was “inactive” and the outcome [3] was “inactive”. The outcome [4] was “inactive”, the outcome [5] was “inactive” and the outcome [6] was “inactive”. The outcome [7] was “inactive”, the outcome [8] was “inactive” and the outcome [9] was “inactive”. The outcome [10] was “inactive”.
For `Cc1cn([C@H]2C=C[C@@H](CO)O2)c(=O)[nH]c1=O`, the outcome [1] was “inactive”, the outcome [2] was “inactive” and the outcome [3] was “inactive”. For the same compound, the outcome [4] was “inactive”, the outcome [5] was “inactive” and the outcome [6] was “inactive”. For the same compound, the outcome [7] was “inactive”, the outcome [8] was “inactive” and the outcome [9] was “inactive”. For the same compound, the outcome [10] was “inactive”.
For `CC(=O)O[C@]1(C(C)=O)CC[C@H]2[C@@H]3C=C(Cl)C4=CC(=O)[C@@H]5C[C@@H]5[C@]4(C)[C@H]3CC[C@@]21C`, the AC50 [1] was 27.3 µM (active) and 66.1 µM (active) and 100 µM (active), the outcome [1] was “inactive” and the AC50 [2] was 184 µM (active) and 142 µM (active) and 61.5 µM (active). For the same compound, the outcome [2] was “inactive”, the outcome [3] was “inactive” and the outcome [4] was “inactive”. For the same compound, the AC50 [5] was 100 µM (active), the outcome [5] was “inactive” and the AC50 [6] was 154 µM (active) and 170 µM (active). For the same compound, the outcome [6] was “inactive”, the AC50 [7] was 29.5 µM (active) and 52.1 µM (active) and 34.3 µM (active) and the outcome [7] was “inactive”. The outcome [8] was “inactive”, the AC50 [9] was 54.5 µM (active) and the outcome [9] was “inactive”. For the same compound, the outcome [10] was “inactive”.
In the case of `CC(N)=O`, the outcome [1] is reported as “inactive”, the AC50 [2] is reported as 28.9 µM (active) and the outcome [2] is reported as “inactive”. For the same compound, the outcome [5] was “inactive”, the outcome [6] was “inactive” and the outcome [7] was “inactive”. For the same compound, the outcome [8] was “inactive”, the outcome [9] was “inactive” and the outcome [10] was “inactive”.
In the case of `C=CCc1ccc(OC)c(OC)c1`, the outcome [1] is reported as “inactive”, the AC50 [2] is reported as 100 µM (active) and the outcome [3] is reported as “inactive”. For the same compound, the outcome [4] was “inactive”, the outcome [5] was “inactive” and the outcome [6] was “inactive”. For the same compound, the outcome [7] was “inactive”, the outcome [8] was “inactive” and the outcome [9] was “inactive”. The outcome [10] was “inactive”.
In the case of `C/C=C/c1ccc(OC)cc1`, the outcome [1] is reported as “inactive”, the outcome [2] is reported as “inactive” and the outcome [3] is reported as “inactive”. For the same compound, the outcome [4] was “inactive”, the outcome [5] was “inactive” and the outcome [6] was “inactive”. The outcome [7] was “inactive”, the outcome [8] was “inactive” and the outcome [9] was “inactive”. For the same compound, the outcome [10] was “inactive”.
For `CCN(CC)CCOc1ccc(C(=C(Cl)c2ccccc2)c2ccccc2)cc1`, the AC50 [1] was 10.4 µM (active), the outcome [1] was “inactive” and the AC50 [2] was 945 nM (active) [middle of 4 runs]. The outcome [3] was “inactive”, the AC50 [5] was 13.6 µM (active) and the outcome [5] was “inactive”. For the same compound, the outcome [6] was “inactive”, the AC50 [7] was 2.59 µM (active) [middle of 4 runs] and the AC50 [8] was 6.09 µM (active). The outcome [8] was “inactive”, the AC50 [9] was 11.2 µM (active) and the outcome [9] was “inactive”. The outcome [10] was “inactive”.
For `O=C1c2c(O)cccc2Cc2cccc(O)c21`, the outcome [1] was “inactive”, the outcome [2] was “inactive” and the outcome [3] was “inactive”. The outcome [4] was “inactive”, the outcome [5] was “inactive” and the outcome [6] was “inactive”. For the same compound, the outcome [7] was “inactive”, the outcome [8] was “inactive” and the outcome [9] was “inactive”. The outcome [10] was “inactive”.
With `CCCCCCCCCC[N+](C)(C)[O-]` the outcome [1] was “inactive”, the AC50 [2] was 79 µM (active) and the outcome [3] was “inactive”. The outcome [4] was “inactive”, the outcome [5] was “inactive” and the outcome [6] was “inactive”. The outcome [7] was “inactive”, the outcome [8] was “inactive” and the outcome [9] was “inactive”. The outcome [10] was “inactive”.
For `CC1=C(C)S(=O)(=O)CCS1(=O)=O`, the outcome [1] was “inactive”, the outcome [2] was “inactive” and the AC50 [3] was 89.5 µM (active). The outcome [4] was “inactive”, the outcome [5] was “inactive” and the outcome [6] was “inactive”. For the same compound, the outcome [7] was “inactive”, the outcome [8] was “inactive” and the outcome [9] was “inactive”. For the same compound, the outcome [10] was “inactive”.
In the case of `O=C(O)c1cccnc1`, the outcome [1] is reported as “inactive”, the outcome [2] is reported as “inactive” and the outcome [3] is reported as “inactive”. For the same compound, the outcome [4] was “inactive”, the outcome [5] was “inactive” and the outcome [6] was “inactive”. For the same compound, the outcome [7] was “inactive”, the outcome [8] was “inactive” and the outcome [9] was “inactive”. The outcome [10] was “inactive”.
With `CC(=O)OCC(COC(C)=O)OC(C)=O` the outcome [1] was “inactive”, the outcome [2] was “inactive” and the outcome [3] was “inactive”. For the same compound, the outcome [4] was “inactive”, the outcome [5] was “inactive” and the outcome [6] was “inactive”. For the same compound, the outcome [7] was “inactive”, the outcome [8] was “inactive” and the outcome [9] was “inactive”. The outcome [10] was “inactive”.
With `CCCCCCCCCCCCCCCCO` the outcome [1] was “inactive”, the outcome [2] was “inactive” and the outcome [3] was “inactive”. For the same compound, the outcome [4] was “inactive”, the outcome [5] was “inactive” and the outcome [6] was “inactive”. The outcome [7] was “inactive”, the outcome [8] was “inactive” and the outcome [9] was “inactive”. For the same compound, the AC50 [10] was 159 µM (active).
For `O=Cc1ccccc1C=O`, the outcome [1] was “inactive”, the outcome [2] was “inactive” and the outcome [3] was “inactive”. The outcome [4] was “inactive”, the outcome [5] was “inactive” and the outcome [6] was “inactive”. The outcome [7] was “inactive”, the outcome [8] was “inactive” and the outcome [9] was “inactive”. The outcome [10] was “inactive”.
With `O=C(O)CN(CC(=O)O)CC(=O)O` the outcome [1] was “inactive”, the outcome [2] was “inactive” and the outcome [3] was “inactive”. For the same compound, the outcome [4] was “inactive”, the outcome [5] was “inactive” and the outcome [6] was “inactive”. The outcome [7] was “inactive”, the outcome [8] was “inactive” and the outcome [9] was “inactive”. The outcome [10] was “inactive”.
In the case of `CCCCC(CC)CO` (stereo not drawn), the outcome [1] is reported as “inactive”, the AC50 [2] is reported as 27.5 µM (active) and the outcome [3] is reported as “inactive”. For the same compound, the outcome [4] was “inactive”, the outcome [5] was “inactive” and the outcome [6] was “inactive”. The outcome [7] was “inactive”, the outcome [8] was “inactive” and the outcome [9] was “inactive”. The outcome [10] was “inactive”.
For `O=C1NC(=O)C(c2ccccc2)(c2ccccc2)N1`, the outcome [1] was “inactive”, the outcome [2] was “inactive” and the outcome [3] was “inactive”. For the same compound, the outcome [4] was “inactive”, the outcome [5] was “inactive” and the outcome [6] was “inactive”. The outcome [7] was “inactive”, the outcome [8] was “inactive” and the outcome [9] was “inactive”. The outcome [10] was “inactive”.

Source: PubChem BioAssay (EPA / NIEHS)
